WT yeast gro inh: growth inhibition of WT yeast, mitochondrial fusion screen; mitochondrial fusion phenotypic screen, WT strain; inhibition, % at 10 µM; 190,000 compounds, 2.1% hits; AID 1362; in the data active = inhibition above about 58%; tested in S. cerevisiae
Platelet DG rel: platelet dense granule release activity. inhibition, %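 (compounds screened at 7.5 µM in platelet-rich plasma)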. human platelet-rich plasma, SFLLRN dense granule ATP release, luminescence. AID 1663. 300,000 compounds, 0.22% hits;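 active = mean replicate score, as percent of positive control, at or above 50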
TPT1 inhibitor: blocks Candida albicans tRNA 2'-phosphotransferase | inhibition, % at 5 µM | 300,000 compounds, 0.81% hits | recombinant caTPT1, FP RNA substrate dephosphorylation;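 active = inhibition above the mean of all tested compounds plus 3 SD, set per screening campaign, cut at about 24% in these data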;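 note: plate controls were DMSO alone for no effect and ferristatin control at 100 nM for full effect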
Rtt109 Vps75: blocks Candida albicans Rtt109/Vps75 acetyltransferase activity; 330,000 compounds, 0.16% hits; inhibition, % at 34.9 µM; Q5AAJ8; purified Rtt109/Vps75, ThioGlo CoA-SH fluorescence, 4 h;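 active = inhibition of at least 50% in every replicate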
SKKanGAS inh: blocks kanamycin growth of S. pyogenes SKKanGAS strain. BacTiter-Glo, 6 h. inhibition, % at 7.5 µM. 300,000 compounds, 1.3% hits;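 active = mean replicate score, as percent of positive control median, at least 50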;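 note: strain carries kanamycin resistance gene driven by streptokinase promoter and grows in 40 µg/ml kanamycin; loss of luminescence reflects streptokinase promoter inhibition or plain growth inhibition; 0% = median of DMSO wells and 100% = positive control at its reference dose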
PHOSPHO1 inh: inhibitors of human PHOSPHO1 phosphatase; recombinant PHOSPHO1, absorbance phosphatase assay; inhibition, % at 13.3 µM; 290,000 compounds, 1.1% hits; AID 1565; in the data active = inhibition above about 60%
Target sequence (Q8TCT1 whole entry, looked up): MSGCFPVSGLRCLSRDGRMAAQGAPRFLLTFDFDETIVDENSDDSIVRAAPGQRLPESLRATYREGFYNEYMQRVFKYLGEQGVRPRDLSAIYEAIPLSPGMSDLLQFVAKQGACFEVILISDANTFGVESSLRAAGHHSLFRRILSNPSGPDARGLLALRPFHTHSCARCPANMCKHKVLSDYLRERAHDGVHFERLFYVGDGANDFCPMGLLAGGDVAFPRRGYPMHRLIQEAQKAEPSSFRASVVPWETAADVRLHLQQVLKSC
caTPT1 confirm: confirmation of Candida albicans TPT1 inhibitors; shares compounds with TPT1 inhibitor; recombinant caTPT1, fluorescence polarization, RNase T1 coupled; inhibition, % at 5 µM; 2,400 compounds, 74% hits;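 active = inhibition above the primary screen limit, the mean inhibition of all tested compounds plus 3 SD, cut at about 25% in these data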
RNase T1 inh: blocks Aspergillus oryzae RNase T1, a TPT1 counter-screen | shares compounds with TPT1 inhibitor | inhibition, % at 5 µM | AID 2153 | RNase T1 cleavage, fluorescence polarization, 1536-well | 2,400 compounds, 83% hits;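 active = inhibition above the solvent-only control well mean plus 3 SD, limit set per screening run, cut at about 23% in these data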;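 note: plate controls were DMSO wells with enzyme for no effect and wells without RNase T1 for full effect; inhibitors block cleavage so intact labeled substrate keeps polarization high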
Target sequence (P00651 whole entry, looked up): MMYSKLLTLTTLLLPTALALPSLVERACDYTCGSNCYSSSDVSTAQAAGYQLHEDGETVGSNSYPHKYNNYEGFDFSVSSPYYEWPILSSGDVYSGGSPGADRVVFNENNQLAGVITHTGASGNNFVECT
* hit, by the source's call; . = no result given. The list is not random: actives were taken first. Their share in the collection is about 3.9%.

SMILES	WT yeast gro inh	Platelet DG rel	TPT1 inhibitor	Rtt109 Vps75	SKKanGAS inh	PHOSPHO1 inh	caTPT1 confirm	RNase T1 inh
Cc1ccc(-c2csc3ncn(CC#N)c(=O)c23)cc1	-4	4	1	-1	5	10	.	.
O=C(O)c1ccc(CSc2nnc(-c3ccc(Cl)cc3)o2)cc1	.	7	0	-8	1	24	.	.
C[C@@H]1CN(S(=O)(=O)C(C)(C)C)[C@H](CCO)/C1=C\c1ccccc1	.	.	.	3	.	.	.	.
Cc1cc(/C=C2\NC(=S)N(C)C2=O)ccc1N1CCCC1	32	2	137*	5	17	-80	128*	122*
O=c1cc(Cl)[nH]c(=O)n1CCNc1ncc(C(F)(F)F)cc1Cl	18	11	74*	-2	19	0	72*	85*
CCOc1ccc(NS(=O)(=O)c2ccc(C(=O)NCCN3CCOCC3)cc2)cc1	.	12	0	7	-2	.	.	.
CCOc1ccc(-n2ccnc2SCC(=O)Nc2cc(C)on2)cc1	-21	-1	119*	1	-3	-19	7	10
O=C(NCc1n[nH]c(=O)c2ccccc12)C1CC(=O)N(c2ccc(Cl)cc2)C1 (centres undefined)	.	2	4	-4	-2	.	.	.
CCN1CCc2c(sc(NC(=O)c3ccc(S(=O)(=O)N(CC)c4ccccc4)cc3)c2C(N)=O)C1	.	-33	97*	-9	2	56	103*	107*
COC(=O)[C@@]1(Cc2ccccc2)[C@H]2C(=O)N(C)C(=O)[C@H]2[C@H]2CN=C(SCc3ccc(C#N)cc3)N21	.	.	.	-9	.	.	.	.
CC(=O)c1ccc(OCC(=O)OCC(=O)N(CC(C)C)c2c(N)n(Cc3ccccc3)c(=O)[nH]c2=O)cc1	.	.	.	25	.	.	.	.
CC(C)n1nccc1NC(=O)Nc1ccccc1	.	14	-2	-3	0	19	.	.
CC(=O)Nc1ccc(Oc2nc(-c3ccccn3)nc3ccccc23)cc1	.	19	0	6	3	8	.	.
Cc1ccc(SC(C)C(=O)NCc2ccncc2)cc1 (centres undefined)	-10	-2	114*	-2	-1	48	6	7
CC1CCCc2sc3ncn(N)c(=N)c3c21 (centres undefined)	3	13	61*	-8	0	8	16	22*
COc1cc(/C=C2/C(=O)NN(c3ccc(Cl)cc3)C2=O)cc(OC)c1O	.	3	97*	3	-1	38	151*	154*
Cc1cc(=O)n2nc(N3CCCC3C(=O)Nc3cccc(Cl)c3C)sc2n1 (centres undefined)	.	5	30*	-11	-1	-21	92*	103*
CN[C@@H]1CC[C@H](c2ccc(Cl)c(Cl)c2)c2ccccc21	.	-1	.	3	2	1	.	.
CC(=O)OC1CC2(C)C(CCC2(O)C(C)=O)C2CCC3C(Cl)C(=O)CCC3(C)C12 (centres undefined)	.	.	.	-7	.	.	.	.
NC(=O)c1oc2ccccc2c1NC(=O)c1ccc([N+](=O)[O-])o1	.	-32	0	17	73*	22	.	.
COc1ccc(OC)c(/C=N/N(C)c2ccccc2)c1	27	-1	-4	-2	1	14	.	.
CC1CC1C(=O)Nc1ccc(S(=O)(=O)N2CCCCC2)cc1 (centres undefined)	.	.	.	2	.	.	.	.
CC(C)c1ccc2c(c1)C1Cc3ccccc3C1N2 (centres undefined)	-6	14	29*	.	10	-7	13	22*
COc1ccc(N(C(=O)C(C)C)S(=O)(=O)c2ccc3ccccc3c2)cc1	.	3	-2	1	0	19	.	.
CCCN1C(=O)/C(=C/c2ccc(N3CCCC3)c(C)c2)NC1=S	69*	2	134*	8	33	-50	139*	130*
SMILES	WT yeast gro inh	Platelet DG rel	TPT1 inhibitor	Rtt109 Vps75	SKKanGAS inh	PHOSPHO1 inh	caTPT1 confirm	RNase T1 inh
N#Cc1c(SCC(=O)Nc2nccs2)sc2c(O)cc(=O)[nH]c12	.	9	79*	-1	16	-20	10	15
CC(C)c1cccc(C(C)C)c1NC(=O)CN1CCCC1	.	8	-1	0	-1	43	.	.
CC1CCCCC12NC(=O)N(CC(=O)Nc1ccc(N3CCCCC3)cc1)C2=O (centres undefined)	.	.	.	0	.	.	.	.
O=C(O)CCCNc1cc(N2CCN(C(=O)c3ccco3)CC2)c2noc3c2c1C(=O)c1ccccc1-3	.	3	96*	27	52*	-4	170*	141*
N#C/C(=C\c1ccc(Sc2ccc(Cl)cc2)o1)c1nc2ccccc2[nH]1	52	.	52*	-5	.	4	51*	66*
COc1cc(/C=C(\C#N)c2nc3ccccc3n2C)cc(OC)c1O	-9	6	83*	-2	-2	8	101*	101*
